The supplement of paper PMC10849652
About 7,900 targets were measured; listed, in parts, are those with a hit and a random draw of the rest. About 0.6% of all pairs of compound and target were hits. A number with no mark means an inactive call.

Legend:
Assay in all cases: log2 fold change, soluble protein after heating vs DMSO (PISA); higher = thermal stabilisation; K562 cells, 10 uM, 30 min; active = over 0.2 and 3.5 SD of the protein, either way, in both replicates (recomputed)
[1] = compound: CC[C@@H]1C(=O)N(C)c2cnc(Nc3ccc(C(=O)NC4CCN(C)CC4)cc3OC)nc2N1C1CCCC1
Summary of the method: (§1)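 Aliquots of K562 cells (2×10^6 cells/mL) treated with 10 μM compound for 30 min were heated for 3 min over 48°C-58°C. After pooling and extraction in PBS with 0.5% NP-40 at 4°C, soluble protein from a 21,000xg, 90 min spin was quantified by TMTpro 16plex LC-MS/MS with channel sums equalised. Thermal stability is expressed against control samples, from duplicates, as a log2 fold change.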

volasertib = compound: CC[C@@H]1C(=O)N(C)c2cnc(Nc3ccc(C(=O)N[C@H]4CC[C@H](N5CCN(CC6CC6)CC5)CC4)cc3OC)nc2N1C(C)C [volasertib]
Summary of the method: as §1

[2] = compound: CC[C@H](C)N1C=C(C2=C(C=C(C=C21)C3=CN=C(C=C3)N4CCNCC4)C(=O)NCC5=C(C=C(NC5=O)C)C)C
Summary of the method: as §1

epoxomicin = compound: CC[C@H](C)[C@@H](C(=O)N[C@@H]([C@@H](C)O)C(=O)N[C@@H](CC(C)C)C(=O)[C@]1(CO1)C)NC(=O)[C@H]([C@@H](C)CC)N(C)C(=O)C [epoxomicin]
Summary of the method: as §1

[3] = compound: CCn1c(C(=O)N(C2CC2)C2CC2)cc2c3c(ncn3C)c(Nc3cc(C)n(C)n3)nc21
Summary of the method: as §1

[4] = compound: CCn1cc(-c2ccnc3[nH]c(-c4cccc(CN(C)C)c4)cc23)c(-c2ccc(NC(=O)N(C)C)cc2)n1
Summary of the method: as §1

[5] = compound: CN(C)CC(=O)Nc1ccc2[nH]c(=O)c3ccccc3c2c1
Summary of the method: as §1

rosiglitazone = compound: CN(CCOC1=CC=C(C=C1)C[C@H]2C(=O)NC(=O)S2)C3=CC=CC=N3 (racemic) [rosiglitazone]
Summary of the method: as §1

[6] = compound: CN1C2=C(C3=C1C(=O)N(N=C3)CC4=CC(=CC=C4)N)SC(=C2)S(=O)C
Summary of the method: as §1

[7] = compound: CN1CCC(CNc2ccc3ncc(-c4cccc(OC(F)(F)F)c4)n3n2)CC1
Summary of the method: as §1

saracatinib = compound: CN1CCN(CCOc2cc(OC3CCOCC3)c3c(Nc4c(Cl)ccc5c4OCO5)ncnc3c2)CC1 [saracatinib]
Summary of the method: as §1

sotrastaurin = compound: CN1CCN(c2nc(C3=C(c4c[nH]c5ccccc45)C(=O)NC3=O)c3ccccc3n2)CC1 [sotrastaurin]
Summary of the method: as §1

alvocidib = compound: CN1CC[C@H](c2c(O)cc(O)c3c(=O)cc(-c4ccccc4Cl)oc23)[C@H](O)C1 [alvocidib]
Summary of the method: as §1

Tubastatin A = compound: CN1CCc2c(c3ccccc3n2Cc2ccc(C(=O)NO)cc2)C1 [Tubastatin A]
Summary of the method: as §1

[8] = compound: CNC(=O)C1=CC=CC=C1NC2=NC(=NC=C2Cl)NC3=C(C=C(C=C3)N4CCOCC4)OC
Summary of the method: as §1

defactinib = compound: CNC(=O)c1ccc(Nc2ncc(C(F)(F)F)c(NCc3nccnc3N(C)S(C)(=O)=O)n2)cc1 [defactinib]
Summary of the method: as §1

rucaparib = compound: CNCc1ccc(-c2[nH]c3cc(F)cc4c3c2CCNC4=O)cc1 [rucaparib]
Summary of the method: as §1

[9] = compound: CNc1nc(-c2ccc3c(N)n[nH]c3c2)cc(N2C[C@@H](C(=O)NC3CCCCC3)CC[C@H]2C)n1
Summary of the method: as §1

encorafenib = compound: COC(=O)N[C@@H](C)CNc1nccc(-c2cn(C(C)C)nc2-c2cc(Cl)cc(NS(C)(=O)=O)c2F)n1 [encorafenib]
Summary of the method: as §1

[10] = compound: COC(=O)[C@H](CCSC)NC(=O)C1=C(C=C(C=C1)NC[C@H](CS)N)C2=CC=CC=C2
Summary of the method: as §1

Sequence of UniProt O14757 (O14757 whole entry, looked up): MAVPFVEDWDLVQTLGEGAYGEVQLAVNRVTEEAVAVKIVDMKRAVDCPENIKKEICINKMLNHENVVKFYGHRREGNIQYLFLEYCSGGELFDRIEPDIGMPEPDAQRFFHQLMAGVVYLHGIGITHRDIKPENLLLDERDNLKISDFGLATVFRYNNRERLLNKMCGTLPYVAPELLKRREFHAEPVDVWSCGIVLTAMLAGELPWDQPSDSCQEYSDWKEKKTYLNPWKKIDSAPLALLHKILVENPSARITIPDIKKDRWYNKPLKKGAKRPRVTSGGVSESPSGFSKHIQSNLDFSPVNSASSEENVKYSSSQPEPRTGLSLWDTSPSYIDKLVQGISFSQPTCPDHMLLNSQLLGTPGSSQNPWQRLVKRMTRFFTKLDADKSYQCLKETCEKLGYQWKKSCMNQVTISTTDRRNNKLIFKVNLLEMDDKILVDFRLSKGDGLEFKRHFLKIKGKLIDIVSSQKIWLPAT
Sequence of UniProt Q16740 (Q16740 whole entry, looked up): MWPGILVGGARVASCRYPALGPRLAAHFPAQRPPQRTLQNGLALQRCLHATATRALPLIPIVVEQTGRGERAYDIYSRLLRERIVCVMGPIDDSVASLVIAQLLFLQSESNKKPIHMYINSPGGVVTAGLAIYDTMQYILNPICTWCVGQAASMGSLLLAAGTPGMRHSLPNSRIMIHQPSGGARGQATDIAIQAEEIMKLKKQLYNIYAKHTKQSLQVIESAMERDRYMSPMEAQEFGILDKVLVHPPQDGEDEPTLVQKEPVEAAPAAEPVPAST
Sequence of UniProt Q99627 (Q99627 whole entry, looked up): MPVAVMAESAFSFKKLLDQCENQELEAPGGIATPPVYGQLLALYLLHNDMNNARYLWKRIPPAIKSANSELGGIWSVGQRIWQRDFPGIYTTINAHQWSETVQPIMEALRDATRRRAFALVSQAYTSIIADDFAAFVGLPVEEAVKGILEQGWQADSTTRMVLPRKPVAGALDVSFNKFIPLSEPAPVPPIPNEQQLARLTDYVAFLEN
Sequence of UniProt P67870 (P67870 whole entry, looked up): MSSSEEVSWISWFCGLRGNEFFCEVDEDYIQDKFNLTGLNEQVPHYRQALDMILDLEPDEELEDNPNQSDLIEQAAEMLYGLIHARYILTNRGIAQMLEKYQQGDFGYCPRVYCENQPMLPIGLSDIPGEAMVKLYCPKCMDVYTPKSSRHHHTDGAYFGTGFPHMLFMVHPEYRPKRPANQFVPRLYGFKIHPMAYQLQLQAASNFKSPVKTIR
Sequence of UniProt P83916 (P83916 whole entry, looked up): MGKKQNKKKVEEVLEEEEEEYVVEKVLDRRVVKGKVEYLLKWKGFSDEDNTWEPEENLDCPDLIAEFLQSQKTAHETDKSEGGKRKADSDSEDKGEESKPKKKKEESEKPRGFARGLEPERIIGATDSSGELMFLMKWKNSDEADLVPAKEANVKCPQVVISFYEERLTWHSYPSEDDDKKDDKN
Sequence of UniProt Q13137 (Q13137 whole entry, looked up): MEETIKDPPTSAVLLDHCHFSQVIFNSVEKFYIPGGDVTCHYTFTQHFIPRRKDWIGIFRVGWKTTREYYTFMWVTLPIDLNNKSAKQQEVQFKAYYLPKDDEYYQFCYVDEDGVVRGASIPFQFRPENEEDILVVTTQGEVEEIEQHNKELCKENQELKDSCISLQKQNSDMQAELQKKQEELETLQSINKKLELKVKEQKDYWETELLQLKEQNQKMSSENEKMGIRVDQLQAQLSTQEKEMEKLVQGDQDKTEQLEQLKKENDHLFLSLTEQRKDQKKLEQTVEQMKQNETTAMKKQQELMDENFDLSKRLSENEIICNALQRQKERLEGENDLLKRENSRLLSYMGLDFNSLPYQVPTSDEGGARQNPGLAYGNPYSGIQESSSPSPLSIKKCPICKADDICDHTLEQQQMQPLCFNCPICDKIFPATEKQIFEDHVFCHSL
Sequence of UniProt Q9ULV3 (Q9ULV3 whole entry, looked up): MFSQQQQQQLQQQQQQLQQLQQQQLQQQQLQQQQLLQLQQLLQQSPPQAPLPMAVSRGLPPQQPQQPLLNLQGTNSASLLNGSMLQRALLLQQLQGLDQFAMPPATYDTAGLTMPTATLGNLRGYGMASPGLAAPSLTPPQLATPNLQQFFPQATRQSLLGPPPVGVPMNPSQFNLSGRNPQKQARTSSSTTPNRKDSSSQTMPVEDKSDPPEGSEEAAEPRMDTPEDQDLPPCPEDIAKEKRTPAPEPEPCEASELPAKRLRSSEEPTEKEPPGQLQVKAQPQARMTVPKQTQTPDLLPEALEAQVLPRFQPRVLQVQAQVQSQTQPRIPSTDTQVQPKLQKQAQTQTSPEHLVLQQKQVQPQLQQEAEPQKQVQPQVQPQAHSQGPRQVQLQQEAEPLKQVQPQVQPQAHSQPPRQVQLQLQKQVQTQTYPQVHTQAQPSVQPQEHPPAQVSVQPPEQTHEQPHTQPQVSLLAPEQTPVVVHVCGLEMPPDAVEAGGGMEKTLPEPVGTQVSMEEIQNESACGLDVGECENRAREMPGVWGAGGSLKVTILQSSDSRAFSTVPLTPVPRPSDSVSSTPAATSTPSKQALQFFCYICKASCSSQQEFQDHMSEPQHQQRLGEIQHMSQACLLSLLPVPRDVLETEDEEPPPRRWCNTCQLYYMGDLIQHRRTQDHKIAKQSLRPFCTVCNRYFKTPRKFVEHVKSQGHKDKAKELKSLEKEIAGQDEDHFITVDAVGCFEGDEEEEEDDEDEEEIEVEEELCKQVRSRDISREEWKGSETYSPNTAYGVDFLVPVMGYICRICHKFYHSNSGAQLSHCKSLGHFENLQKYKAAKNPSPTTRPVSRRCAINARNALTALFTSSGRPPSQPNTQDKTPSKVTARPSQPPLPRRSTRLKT
Sequence of UniProt P09497 (P09497 whole entry, looked up): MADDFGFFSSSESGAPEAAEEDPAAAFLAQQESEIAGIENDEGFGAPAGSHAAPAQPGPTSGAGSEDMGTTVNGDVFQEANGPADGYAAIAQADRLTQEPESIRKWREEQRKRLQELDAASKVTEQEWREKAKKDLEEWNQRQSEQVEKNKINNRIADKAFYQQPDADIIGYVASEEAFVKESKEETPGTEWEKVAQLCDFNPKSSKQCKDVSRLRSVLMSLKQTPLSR
Sequence of UniProt Q8IWY9 (Q8IWY9 whole entry, looked up): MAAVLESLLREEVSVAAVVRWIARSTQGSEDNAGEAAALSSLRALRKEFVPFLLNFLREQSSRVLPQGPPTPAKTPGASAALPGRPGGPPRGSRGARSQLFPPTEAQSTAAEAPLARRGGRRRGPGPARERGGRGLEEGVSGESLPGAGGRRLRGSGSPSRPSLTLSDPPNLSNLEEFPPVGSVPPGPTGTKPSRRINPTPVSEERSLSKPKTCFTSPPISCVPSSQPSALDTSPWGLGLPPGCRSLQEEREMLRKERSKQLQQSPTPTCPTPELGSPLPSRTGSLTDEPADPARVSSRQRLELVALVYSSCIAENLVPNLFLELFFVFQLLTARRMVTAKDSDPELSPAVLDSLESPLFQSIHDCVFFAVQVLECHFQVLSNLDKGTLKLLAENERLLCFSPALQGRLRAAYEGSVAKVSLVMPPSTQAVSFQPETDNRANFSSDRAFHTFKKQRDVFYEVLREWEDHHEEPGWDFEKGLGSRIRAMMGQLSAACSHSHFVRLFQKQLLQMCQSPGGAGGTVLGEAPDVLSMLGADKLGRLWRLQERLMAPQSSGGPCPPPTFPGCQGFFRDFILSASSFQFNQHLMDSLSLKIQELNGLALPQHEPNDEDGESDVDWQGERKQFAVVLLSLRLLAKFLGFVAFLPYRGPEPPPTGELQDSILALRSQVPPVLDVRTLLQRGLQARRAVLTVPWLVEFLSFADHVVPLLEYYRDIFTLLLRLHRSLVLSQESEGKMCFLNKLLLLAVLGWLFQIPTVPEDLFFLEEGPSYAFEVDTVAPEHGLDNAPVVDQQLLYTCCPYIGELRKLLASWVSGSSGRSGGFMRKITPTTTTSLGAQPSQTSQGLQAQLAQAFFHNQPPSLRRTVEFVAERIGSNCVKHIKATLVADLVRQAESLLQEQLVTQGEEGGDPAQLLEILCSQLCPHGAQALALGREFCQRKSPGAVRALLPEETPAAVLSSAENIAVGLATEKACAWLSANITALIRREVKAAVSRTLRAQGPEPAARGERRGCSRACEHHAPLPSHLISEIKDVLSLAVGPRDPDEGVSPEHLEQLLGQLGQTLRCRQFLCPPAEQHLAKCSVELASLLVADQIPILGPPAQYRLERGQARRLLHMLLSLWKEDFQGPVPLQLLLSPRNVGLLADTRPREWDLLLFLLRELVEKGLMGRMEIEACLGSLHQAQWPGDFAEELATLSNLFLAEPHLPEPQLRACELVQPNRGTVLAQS
Sequence of UniProt Q9Y3X0 (Q9Y3X0 whole entry, looked up): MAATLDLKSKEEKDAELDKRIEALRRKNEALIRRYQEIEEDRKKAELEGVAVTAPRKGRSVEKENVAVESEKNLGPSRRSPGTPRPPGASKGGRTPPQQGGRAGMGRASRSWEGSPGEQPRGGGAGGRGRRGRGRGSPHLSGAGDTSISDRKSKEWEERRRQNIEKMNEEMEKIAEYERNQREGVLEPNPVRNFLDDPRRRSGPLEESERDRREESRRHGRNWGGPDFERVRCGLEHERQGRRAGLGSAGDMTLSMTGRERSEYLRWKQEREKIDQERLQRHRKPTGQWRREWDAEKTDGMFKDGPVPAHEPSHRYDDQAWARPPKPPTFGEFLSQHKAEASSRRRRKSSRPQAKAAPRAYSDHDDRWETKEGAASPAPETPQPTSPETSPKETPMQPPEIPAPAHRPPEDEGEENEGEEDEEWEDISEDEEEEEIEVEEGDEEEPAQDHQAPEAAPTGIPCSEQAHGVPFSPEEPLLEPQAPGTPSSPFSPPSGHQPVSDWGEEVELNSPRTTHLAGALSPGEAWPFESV
Sequence of UniProt P21964 (P21964 whole entry, looked up): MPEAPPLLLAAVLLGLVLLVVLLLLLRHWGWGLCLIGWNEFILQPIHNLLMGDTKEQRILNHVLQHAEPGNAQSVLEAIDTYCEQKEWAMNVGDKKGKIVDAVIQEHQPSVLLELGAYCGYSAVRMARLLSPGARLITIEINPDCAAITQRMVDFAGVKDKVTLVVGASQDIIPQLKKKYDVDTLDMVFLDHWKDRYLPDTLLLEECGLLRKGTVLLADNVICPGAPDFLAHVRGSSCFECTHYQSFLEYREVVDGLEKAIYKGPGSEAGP

Target | log2 fold change [1] | log2 fold change (volasertib) | log2 fold change [2] | log2 fold change (epoxomicin) | log2 fold change [3] | log2 fold change [4] | log2 fold change [5] | log2 fold change (rosiglitazone) | log2 fold change [6] | log2 fold change [7] | log2 fold change (saracatinib) | log2 fold change (sotrastaurin) | log2 fold change (alvocidib) | log2 fold change (Tubastatin A) | log2 fold change [8] | log2 fold change (defactinib) | log2 fold change (rucaparib) | log2 fold change [9] | log2 fold change (encorafenib) | log2 fold change [10]
COMMD2 (UniProt Q86X83) | -0.004 | -0.264 | 0.07 | -0.088 | -0.022 | -0.005 | -0.108 | 0.134 | 0 | -0.209 | -0.17 | 0.043 | -0.078 | 0.179 | 0.411 (active) | -0.088 | 0.034 | 0.039 | -0.005 | 0.012
CERS2 (UniProt Q96G23) | -0.148 | -0.133 | 0.011 | 0.03 | -0.004 | -0.001 | 0.001 | 0.088 | 0.007 | -0.46 (active) | 0.012 | -0.033 | -0.018 | -0.056 | -0.121 | -0.001 | 0.002 | -0.048 | 0.017 | 0.03
CLTB (UniProt P09497) | 0.099 | 0.134 | -0.102 | 0.032 | 0.001 | -0.006 | -0.024 | -0.013 | -0.064 | 0.106 | 0.064 | 0.017 | 0.078 | -0.019 | -0.034 | 0.063 | -0.039 | -0.009 | -0.014 | 0.031
CLPP (UniProt Q16740) | -0.03 | 0.035 | -0.045 | -0.056 | -0.023 | -0.015 | 0.017 | -0.035 | 0 | 0.081 | 0 | 0.009 | -0.011 | 0.067 | 0.054 | -0.017 | 0.026 | -0.028 | -0.077 | -0.038
COPS8 (UniProt Q99627) | -0.018 | 0.043 | 0.032 | -0.047 | 0.008 | 0.013 | 0.033 | 0.041 | 0.011 | 0.113 | -0.013 | -0.052 | -0.071 | -0.025 | -0.039 | -0.03 | -0.015 | 0.018 | 0.011 | -0.021
CIZ1 (UniProt Q9ULV3) | 0.071 | -0.022 | 0.046 | 0.086 | -0.008 | 0.017 | -0.011 | -0.034 | 0.015 | -0.035 | 0.046 | -0.075 | -0.074 | 0.102 | -0.11 | -0.117 | 0.027 | -0.109 | -0.038 | -0.001
COMT (UniProt P21964) | 0.013 | 0.073 | 0.01 | -0.023 | -0.021 | -0.01 | 0.005 | 0.039 | -0.11 | 0.142 | -0.046 | 0.109 | 0.004 | 0.4 (active) | 0.008 | -0.006 | -0.018 | 0.029 | -0.039 | -0.09
CLUH, A0A494C0R8 | 0.183 | 0.42 | 0.006 | -0.017 | 0.066 | 0.078 | 0.116 | 0.068 | 0.101 | 0.203 | -0.037 | -0.058 | -0.009 | -0.088 | 0.09 | -0.068 | 0.16 | 0.138 | 0.032 | 0.102
CBX1 (UniProt P83916) | 0.001 | -0.119 | 0.103 | -0.022 | -0.007 | -0.037 | -0.013 | 0.009 | 0.028 | -0.014 | 0.073 | -0.037 | -0.026 | 0.035 | -0.018 | -0.143 | -0.01 | -0.02 | -0.043 | 0
CPSF6 isoform 2 (UniProt Q16630) | 0.016 | 0.02 | 0.016 | -0.014 | -0.037 | -0.036 | -0.062 | 0.008 | 0.004 | -0.014 | -0.014 | 0.031 | -0.128 | 0.015 | -0.217 | -0.009 | 0.016 | 0.008 | -0.043 | 0.007
CALCOCO2 isoform 4 (UniProt Q13137) | -0.634 (active) | -0.471 (active) | -0.024 | 0.035 | 0.089 | 0.059 | 0.01 | 0 | 0.055 | -0.149 | -0.03 | -0.127 | 0.033 | 0.037 | 0.012 | 0.017 | -0.044 | -0.034 | 0.076 | 0.021
CHEK1 (UniProt O14757) | -0.137 | -0.274 (active) | 0.005 | 0.055 | -0.012 | -0.101 | 0.003 | 0.046 | -0.029 | -0.159 | 0 | -0.271 (active) | -0.041 | 0.09 | -0.32 (active) | -0.031 | -0.071 | 0.003 | 0.043 | 0
CSNK2B (UniProt P67870) | -0.029 | 0.009 | 0.043 | 0.019 | 0.001 | -0.051 | 0.027 | 0.034 | -0.048 | -0.176 | 0.074 | 0.036 | -0.035 | 0.021 | 0.246 | -0.09 | -0.116 | -0.031 | 0.024 | 0.038
CCDC9 (UniProt Q9Y3X0) | 0.081 | 0.127 | -0.051 | -0.018 | 0.032 | 0.051 | 0.002 | 0.021 | 0.025 | 0.009 | 0.023 | 0.077 | 0.192 | -0.046 | -0.038 | 0.148 | 0.116 | -0.031 | -0.021 | 0.004
CNOT4 isoform 6 (UniProt O95628) | -0.008 | -0.109 | 0.031 | 0.006 | 0.007 | -0.056 | 0.003 | 0.036 | 0.028 | -0.095 | 0 | 0.003 | -0.095 | -0.003 | -0.014 | -0.03 | -0.044 | -0.07 | -0.023 | -0.015
CDAN1 (UniProt Q8IWY9) | -0.079 | -0.15 | -0.041 | 0.014 | 0.04 | -0.047 | -0.058 | 0.045 | -0.022 | -0.001 | -0.012 | -0.03 | -0.019 | 0.009 | -0.029 | 0.024 | 0.085 | -0.006 | 0.005 | 0.112
